# The list is not random: actives were taken first. Their share in the collection is about 20%.
# CHX counter: counter-screen hit for Shiga toxin inhibitors, cycloheximide | max response, % | cell reporter, cycloheximide protein synthesis inhibition counterscreen | actives 12% (n = 300,000) | AID 2314; in the data active = max response mostly above about 13%, no sharp cut-off; inactive = mostly below about 14%; also: read at 38.3 µM for the half of the compounds with a filed dose; 0% is about no effect
# Pf growth 48h: P. falciparum growth inhibition at 48 hours (one generation). P. falciparum luciferase growth in erythrocytes, 48 h. actives 5.9% (n = 310,000). Potency, µM (series often up to 28.7 µM), for the others: at the highest dose activity change, negative = inhibition, usual class: inhibitors; also: potency is read from the fitted curve at half-maximal effect; % is scaled to controls: 0 for no effect and ±100 for the full control effect
#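 Growth was read as firefly luciferase luminescence after a 48 h, 37 C, 5% CO2 exposure of compounds to reporter-bearing P. falciparum cultures (0.1% parasitemia, 2% hematocrit final) in Albumax-supplemented RPMI 1640.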
# Shiga inhibitor: Shiga toxin inhibition. Vero cells, Shiga toxin protein synthesis inhibition reporter. inhibition, % at 38.7 µM. actives 9.2% (n = 290,000). AID 2315; in the data active = inhibition mostly above about 28%, no sharp cut-off; inactive = mostly below about 43%; also: 0% is about no effect
# HCMV inh: inhibitors of human cytomegalovirus; HFF cells, HCMV-luciferase reporter, 72 h; stronger effect = lower value; actives 4.5% (n = 410,000); AID 1259415; activity change, negative = inhibition, % at 57.5 µM; in the data active = activity change below about -60%; inconclusive = no clear call, values can overlap the other calls; inactive = above about -39%; also: % is scaled to controls: 0 for no effect and ±100 for the full control effect
#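 Two-dose cell screen: HFF monolayers treated with compounds and infected with luciferase-expressing HCMV at 1 PFU/cell, 72 h at 37C, then lysed for luciferase measurement.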
# Pf growth 96h: P. falciparum growth inhibition at 96 hour, primary screen for plastid delayed-death inhibitors. P. falciparum luciferase reporter growth, 96 h. Potency, µM (titrated, usually from 28.7 µM), for the others: at the top dose activity change, negative = inhibition, hits mostly inhibitors. actives 6.9% (n = 320,000); also: potency is read from the fitted curve at half-maximal effect; % is scaled to controls: 0 for no effect and ±100 for the full control effect
#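 Erythrocytes infected with luciferase-expressing P. falciparum were dispensed at 2% hematocrit and 0.05% parasitemia (final), then incubated with compounds 96 hours at 37 C in 5% CO2. Luminescence after detection reagent addition reported growth.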
# * marks the source's active call; other numbers are inactive results; i = inactive; ? = inconclusive; / = no result given. Unless noted, calls follow the shape of the dose curve; as a rule, active = well fitted inhibition curve with a large enough effect; inconclusive = small, poorly fitted or top-dose-only effect, or another doubt; inactive = no such curve, though single readings can be large or run the other way.
SMILES,CHX counter,Pf growth 48h,Shiga inhibitor,HCMV inh,Pf growth 96h
COc1cc(/C=N/NC(=S)NC(C)C)ccc1OCC(=O)Nc1c(C)cc(C)cc1C,1.9,11.7µM*,18.3,5.9,13.1µM*
CN1C(=O)C(O)N=C(c2ccccc2)c2ccccc21 (centres undefined),-1.1,1.8%,11.5,173.2,20.1%
COc1ccc(Cc2nc3ccccc3c(=O)n2N)cc1OC,/,/,/,-10.8,/
Cc1cccc(CCNC(=O)CC2C(=O)NCCN2Cc2ccccc2C)n1 (centres undefined),1.2,-53.9%,21.7,46.0,11.7µM*
COc1ccc(N(C(=O)c2ccco2)C(C(=O)NC2CCCC2)c2ccc(N(C)C)cc2)cc1OC (centres undefined),7.0,13.1µM*,14.0,7.1,101.1%
CCCCCCCn1ccc(O)c(CC(=O)OC)c1=O,-6.0,i,16.0,45.2,-2.0%
Cc1cc2ccccc2n1CCNC(=O)c1ccc(S(=O)(=O)N2CCCCC2)cc1,-2.3,2.08µM*,12.6,42.9,1.65µM*
Cc1nc2ccc(N)cc2c(=O)n1Cc1ccc(Cl)cc1,17.8,14.4%,24.7,48.3,53.4%
C=C(C)CSc1nnc([C@@H]2CCCN2)o1,-2.1,12.1%,8.2,1.2,-3.1%
Cc1ccc(/C=N/NC(=O)c2cccc(NC(=O)c3ccccc3C)c2)o1,-0.7,-6.7%,-4.6,8.7,122.5%
Cc1cccc(N2CCN(C(=O)c3c(-c4ccccc4)noc3C)CC2)c1C,1.0,?,-26.9,-12.1,10.4µM*
C[n+]1c2n(c3ccccc31)N=C(c1cc(C(C)(C)C)c(O)c(C(C)(C)C)c1)CS2,-4.3,?,15.7,-100.7*,22.8%
CC(C)CC1c2[nH]c3ccccc3c2CCN1C(=O)C1CCOCC1 (centres undefined),-3.0,4.65µM*,6.5,-0.8,4.4%
Cc1nn(-c2ccc(Cl)nn2)c(=O)c2ccccc12,26.5*,108.2%,49.3,30.7,77.5%
COc1ccc(CC(=O)OC(C)CN2CCCCC2)cc1 (centres undefined),-6.0,9.2%,28.0,?,51.7%
Cc1ccc(Nc2nc(-c3cccnc3)cs2)cc1C,50.6*,-32.9%,96.3*,121.1,?
O=C(/C=C/c1ccccc1)N[C@H]1CC[C@@]23CCCN2C(=O)CCC[C@H]3[C@H]1Cc1ccccc1,/,/,/,-6.1,/
CCC(C)(C)NC(=O)C(c1ccc(F)cc1)N(CCOC)C(=O)CCC(=O)Nc1nccs1 (centres undefined),0.6,-12.4%,-11.4,15.0,-9.4%
CCOC(=O)c1ccccc1NC(=O)CCc1c(C)nc2ncnn2c1C,/,/,/,12.5,/
O=c1cc(CN2CCN(c3ccccc3)CC2)c2cc(O)c(-c3ccccc3)cc2o1,-1.6,2.62µM*,33.8,?,3.29µM*
Cc1ccc(C)c(/C=N/NC(=S)NC(C)C)c1,-1.7,?,5.5,49.8,13.1µM*
CC(C)N(Cc1ccccc1)C(=O)COC(=O)c1ccc(S(=O)(=O)N2CCOCC2)cc1,/,/,/,-23.9,/
CC1CCCCN1CCCNC(=O)c1cc(Br)c(Br)[nH]1 (centres undefined),-1.0,-1.5%,-2.6,5.6,-11.1%
CCC(=O)N(CCC(c1ccco1)C(C)C)Cc1ccccc1 (centres undefined),-1.5,?,-4.3,0.0,?
O=C(N/N=C/c1c[nH]c2ccccc12)c1cccs1,45.4*,78.0%,93.8*,84.0,72.2%
SMILES,CHX counter,Pf growth 48h,Shiga inhibitor,HCMV inh,Pf growth 96h
CCOc1ccc(NC(=O)COc2ccc(C(=O)NCc3cccnc3)cc2OC)cc1,/,?,/,4.0,-7.9%
Cc1ccccc1CNC(=O)C1=Cc2ccccc2OC1,/,/,/,19.5,/
CCOc1ccccc1CNC(=O)c1c([N+](=O)[O-])c(C)nn1C,1.1,10.2%,-1.9,-7.8,3.1%
CN(C)S(=O)(=O)Oc1cccc(C(=O)Nc2ccc([N+](=O)[O-])cc2)c1,50.1*,44.9%,78.5*,-28.2,40.6%
COc1cccc(NC(=O)N2CCC3(CC2)OCCO3)c1,31.1*,50.2%,60.8*,80.6,?
O=C(O)c1ccc2c(=O)[nH]c(CN3CCOCC3)nc2c1,-5.6,3.5%,-19.7,-30.8,/
O=C1C2C(c3ccccc3)CC=CC2[C@H](c2ccc(C(F)(F)F)cc2)N1Cc1ccccc1 (some centres undefined),7.3,3.29µM*,14.8,-84.5*,?
O=C(CCc1nc2sc3c(c2c(=O)[nH]1)CCCC3)N1CCN(c2ccccc2)CC1,/,8.3%,/,-16.6,5.1%
CC1CCCCN1C(=O)CSc1nc2cc3c(cc2c(=O)n1Cc1ccc2c(c1)OCO2)OCO3 (centres undefined),-2.4,?,-5.4,-14.9,4.15µM*
Cc1ccc(S(=O)(=O)N(C)CC(=O)O/N=C(\N)c2ccccn2)cc1,-2.0,5.0%,-13.5,9.8,?
COc1ccc(CCNC(=O)C2COc3ccccc3O2)cc1OC (centres undefined),/,/,/,15.3,/

# Source: PubChem (National Center for Advancing Translational Sciences (NCATS))
